Experimental data: PubChem BioAssay (NCI)
This is part of a sample that, as a whole, favours compounds with a hit. Of some 83,000 tested, about 20% had one in any assay.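 Activity criterion: percent growth below 10, measured after cells in 96-well plates were exposed to a single compound concentration for 48 hours.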 Activity calls are given as the source filed them.

Each compound was assayed on HCT-116 colon (assay: NCI-60 one-dose screen, 48 h (100 = growth as untreated, 0 = no growth, -100 = all killed)). Conditions: 10 µM.
Protocol: Growth inhibition of the HCT-116 human tumor cell line is measured as a screen for anti-cancer activity. Cells are grown in 96 well plates and exposed to the test compound for 48 hours. Compounds are tested at a single concentration, which is 10^-5 M for most compounds. The reported endpoint is percent growth (GI% or GIPRCNT), where numbers from 0 - 100% represent growth inhibition, and numbers from -100% - 0 represent cell death. For example, a value of 40 represents 60% growth inhibition. A value of 0 means no net growth occurred over the course of the experiment. A value of -40 indicates 40% of cells at the beginning of the experiment died by the end of the experiment. A value of -100 means all cells are dead at the end of the experiment.
NCI-60 Human Tumor Cell Lines Screen was performed using the standard one-dose NCI protocol, which is described in more detail at https://dtp.cancer.gov/discovery_development/nci-60/default.htm.
Compounds with GIPRCNT values below 10 were considered active. Activity score was based on GIPRCNT using the following formula: […]
Score is 0 for GIPRCNT values of 100 or above, 50 for GIPRCNT values of 0, and 100 for GIPRCNT values of -100.

Question: For `O=C(c1ccc(Cl)cc1)C(c1c[nH]c2ccccc12)c1c[nH]c2ccccc12`, which growth is on record?
Answer: Its growth is -91.4% (active).

Question: Which growth does the source give for `COc1ccc(C2c3sc4ccc(C)cc4c3Oc3nc(N)nc(N)c32)cc1` (stereo not given) here?
Answer: The growth was 86.9% (inactive).

Question: Which growth does the source give for `O=C(Nc1ccc(OCc2ccc(Cl)cc2)cc1)Nc1ccc(Cl)c(C(F)(F)F)c1` here?
Answer: Its growth is 3.96% (active).

Question: Which growth does the source give for `O=C(CC(=O)Nc1ccc(Oc2ncnc3scc(Nc4n[nH]c(=S)s4)c23)cc1)Nc1ccc(Br)cc1` here?
Answer: Its growth is 107% (inactive).

Question: For `Fc1ccc(/C=C/c2nc3ccccc3n3c(-c4ccc(Cl)cc4)nnc23)cc1`, which growth is on record?
Answer: The growth was 41.8% (inactive).

Question: For `CC(C)(C)c1cc(/C=C2\S/C(=N/c3ncn[nH]3)NC2=O)cc(C(C)(C)C)c1O`, which growth is on record?
Answer: The growth was 7.92% (active).

Question: `O=C1NC(=S)S/C1=C\c1cn(-c2ccccc2)nc1-c1ccc([N+](=O)[O-])cc1` was tested. Which growth did it give?
Answer: The growth was 5% (active).

Question: For `Cc1cc(N=C2NC(=O)/C(=C/c3cc(C(C)(C)C)c(O)c(C(C)(C)C)c3)S2)n[nH]1`, which growth is on record?
Answer: The growth was 3.45% (active).

Question: For `CCOc1ccc(/C=N/NC(=O)Cn2nc(Cc3ccc(OC)cc3)c3onc(C)c3c2=O)cc1`, which growth is on record?
Answer: Its growth is -23.3% (active).

Question: Which growth does the source give for `COc1ccccc1-n1cc(C#N)c(N)c1C(=O)c1ccc(Cl)cc1Cl` here?
Answer: Its growth is 36.6% (inactive).

Question: With `Cc1ccc(-c2nc(C#N)c(S(=O)(=O)N3CCN(S(C)(=O)=O)CC3)o2)cc1` as the compound, how does the growth read?
Answer: Its growth is -74% (active).

Question: Which growth does the source give for `COc1cc(C2CC(c3ccc(Oc4ccc(Cl)cc4)cc3)=NN2c2nc(-c3ccc(Cl)cc3)c(C#N)c(N3CCOCC3)n2)cc(OC)c1OC` (stereo not given) here?
Answer: Its growth is 106% (inactive).

Question: Which growth does the source give for `COc1cc2oc(-c3cccc(C(=O)Nc4ccc(Cl)cc4)c3)cc(=O)c2c(OCCN)c1OC` here?
Answer: The growth was -90.3% (active).

Question: Which growth does the source give for `Cn1cc(-c2cc(N)n3nc(-c4cn(C)c5ccccc45)cc3n2)c2cc(F)ccc21` here?
Answer: Its growth is -92.1% (active).

Question: For `O=C(Nc1ccc(OCc2ccc(F)cc2)cc1)Nc1ccc(Cl)c(C(F)(F)F)c1`, which growth is on record?
Answer: The growth was 4.96% (active).

Question: With `O=[N+]([O-])c1cccc(-c2nnc3c(/C=C/c4ccccc4O)nc4ccccc4n23)c1` as the compound, how does the growth read?
Answer: The growth was 56.4% (inactive).

Question: Which growth does the source give for `COc1ccc(Cn2cc(C#N)c(N)c2C(C)=O)c(OC)c1` here?
Answer: The growth was 99.2% (inactive).

Question: `O=C(Nc1ccc(OCC(=O)c2ccc(Cl)cc2)cc1)Nc1ccc(Cl)c(C(F)(F)F)c1` was tested. Which growth did it give?
Answer: Its growth is 50.8% (inactive).

Question: With `COc1ccc(NCc2cn(-c3ccc(C(=O)O)cc3)nc2-c2ccc(F)cc2)cc1C(F)(F)F` as the compound, how does the growth read?
Answer: The growth was 39.5% (inactive).

Question: For `COc1cc(C2CC(c3ccccc3)=Nc3c(N)nc(N)nc3N2)ccc1Oc1nc(NCCO)nc(N2CCOCC2)n1` (stereo not given), which growth is on record?
Answer: The growth was 105% (inactive).

Question: With `COc1ccc(Cc2nn(CC(=O)N/N=C/c3ccc(Br)cc3)c(=O)c3c(C)noc23)cc1` as the compound, how does the growth read?
Answer: The growth was 0.469% (active).

Question: With `O=C1NC2C=CC=CC2/C1=C1/SC(=S)N(C2CC(=O)N(c3ccc(Br)cc3)C2=O)C1=O` (stereo not given) as the compound, how does the growth read?
Answer: Its growth is 103% (inactive).

Question: With `Cc1ccc2sc3c(c2c1)Oc1nc[nH]c(=O)c1C3c1cccc(F)c1` (stereo not given) as the compound, how does the growth read?
Answer: The growth was 89.3% (inactive).

Question: How did the growth turn out when `COc1ccc(C2OC[C@@]3(C)C4CC[C@]5(C)C(CC=C6C7CC(C)(C)CC[C@]7(C(=O)O)CC[C@]65C)[C@@]4(C)C[C@@H](O)[C@@H]3O2)cc1` (stereo not given in full) was run?
Answer: Its growth is 43.3% (inactive).

Question: For `COc1cc2oc(-c3cccc(C(=O)Nc4ccc(Cl)cc4)c3)cc(=O)c2c(OCCNC(=O)[C@@H](N)CO)c1OC`, which growth is on record?
Answer: Its growth is 23.6% (inactive).

Question: For `CCOC(=O)C1=C(N)N(c2ccc(C)cc2)C2=C(C(=O)CC(C)(C)C2)C1c1ccccc1Br` (stereo not given), which growth is on record?
Answer: Its growth is 40.6% (inactive).

Question: Which growth does the source give for `C#C[C@]1(O)CC[C@H]2[C@@H]3CC=C4c5sc(Nc6ccc(N(C)C)cc6)nc5CC[C@]4(C)[C@H]3CC[C@@]21C` here?
Answer: Its growth is -77.9% (active).

Question: Which growth does the source give for `COc1ccc(C(=O)COc2ccc(NC(=O)Nc3ccc(Cl)c(C(F)(F)F)c3)cc2)cc1` here?
Answer: Its growth is 25.9% (inactive).

Question: With `COc1ccc2[nH]cc(-c3nc(N)nnc3-c3cn(C)c4ncc(Br)cc34)c2c1` as the compound, how does the growth read?
Answer: Its growth is 1.45% (active).

Question: For `Cn1cc(-c2nc(N)nnc2-c2c[nH]c3ccccc23)c2cc(Br)cnc21`, which growth is on record?
Answer: Its growth is 7.04% (active).

Question: With `O=C(CN1CCN(c2ncnc3c2cnn3-c2ccccc2)CC1)Nc1ccc(Br)cc1` as the compound, how does the growth read?
Answer: The growth was 52.5% (inactive).

Question: For `COc1cccc(C(=O)CSc2nc(-c3ccc(OCc4ccccc4)c(OC)c3)c(C#N)c(=O)[nH]2)c1`, which growth is on record?
Answer: Its growth is 99.6% (inactive).

Question: With `COC(=O)CNC(=O)COc1c(OC)c(OC)cc2oc(-c3cccc(C(=O)Nc4ccc(Cl)cc4)c3)cc(=O)c12` as the compound, how does the growth read?
Answer: Its growth is 43.8% (inactive).

Question: `CCn1c(SCC(=O)Nc2ccc(-c3nc4ccccc4[nH]3)cc2)nc2ccccc2c1=O` was tested. Which growth did it give?
Answer: The growth was -81.4% (active).

Question: `COc1cc(-c2nc3ccc(C)cc3[nH]2)ccc1OCc1nnc(-c2ccccc2Br)o1` was tested. Which growth did it give?
Answer: The growth was 61% (inactive).

Question: With `C#CCOc1cc(N(CC)CC)ccc1C(C(=O)NC(C)(C)C)N(C(=O)C1CCc2cc(F)ccc2O1)c1ccc(F)cc1F` (stereo not given) as the compound, how does the growth read?
Answer: Its growth is 24.7% (inactive).

Question: How did the growth turn out when `Nc1nnc(-c2c[nH]c3ncc(Br)cc23)c(-c2c[nH]c3ccc(Br)cc23)n1` was run?
Answer: Its growth is 22.1% (inactive).

Question: For `C#C[C@]1(O)CC[C@H]2[C@@H]3CC=C4c5sc(Nc6ccc(C(F)(F)F)cn6)nc5CC[C@]4(C)[C@H]3CC[C@@]21C`, which growth is on record?
Answer: The growth was -66.9% (active).

Question: For `O=C(c1ccccc1)c1ccc2nc(-c3ccccc3Br)[nH]c2c1`, which growth is on record?
Answer: The growth was -38.8% (active).

Question: How did the growth turn out when `O=C(c1ccc(F)cc1)C(c1c[nH]c2ccccc12)c1c[nH]c2ccccc12` was run?
Answer: The growth was 7.24% (active).
